# CXXC DNA block: blocks binding of human MLL CXXC domain to DNA; Q03164; MLL-CXXC / FITC-HOXA9 DNA fluorescence polarization; Potency, µM (top dose mostly 115 µM), for inactives: at the highest dose activity change, negative = inhibition, actives largely listed as inhibitors; 0.037% of 290,000 active; active = well fitted inhibition curve with a large enough effect in the polarisation, with a control signal flat, not every such curve was filed as active; inconclusive = small, poorly fitted or top-dose-only effect, or effect the other way, or a change in a side signal; inactive = no such curve, though single readings can be large or run the other way; the % refers to the polarisation; also: potency is read from the fitted curve at half-maximal effect
#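 Purified MLL-CXXC (added from a 7 uM solution) was preincubated 5 min at ambient with pinned compounds in 50 mM Tris-HCl pH 7.5, 50 mM NaCl, 1 mM DTT, 0.05% BSA. Fluorescein-labeled HOX-A9 DNA (50 nM solution) followed, 30 min, then polarization read.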
# Six1-Eya2 blk: inhibitors of human Six1/Eya2 interaction; AlphaScreen GST-Six1/His-Eya2 binding, biochemical; stronger effect = lower value; AID 651725; Q15475+O00167; activity change, % (test concentration not listed); 0.56% of 360,000 active; in the data active = activity change below about -65%; inconclusive = mostly about -30% to -63%; also: % is scaled to controls: 0 for no effect and ±100 for the full control effect
#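 Compounds are tested against tagged Six1 and Eya2 proteins bridged by glutathione donor and nickel acceptor beads; after a one-hour incubation at 37 °C without light, AlphaScreen emission is recorded.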
# Menin-MLL FL inh: menin-MLL binding inhibition, fluorescein peptide. Fluorescence polarization, fluorescein-MLL peptide displacement from menin. AID 1766. FP activity change, % at 61.4 µM. 290,000 tested, under 10 active; active = well fitted curve in the direction sought with a large enough effect in the polarisation, not every such curve was filed as active; inconclusive = small, poorly fitted or top-dose-only effect, or effect the other way, or a change in a side signal; inactive = no such curve, though single readings can be large or run the other way; the % refers to the polarisation; also: % of control where 0% means no effect
# GLS inhibitor: glutaminase GLS (human) inhibition. O94925. GLS enzymatic activity, qHTS titration. Potency, µM (highest dose often 45.5 µM), for inactives: at the highest dose activity change, negative = inhibition, most hits filed as inhibitors. 0.21% of 410,000 active. AID 624170; also: potency is read from the fitted curve at half-maximal effect; % is scaled to controls: 0 for no effect and ±100 for the full control effect
# Target sequence (O94925 whole entry, looked up): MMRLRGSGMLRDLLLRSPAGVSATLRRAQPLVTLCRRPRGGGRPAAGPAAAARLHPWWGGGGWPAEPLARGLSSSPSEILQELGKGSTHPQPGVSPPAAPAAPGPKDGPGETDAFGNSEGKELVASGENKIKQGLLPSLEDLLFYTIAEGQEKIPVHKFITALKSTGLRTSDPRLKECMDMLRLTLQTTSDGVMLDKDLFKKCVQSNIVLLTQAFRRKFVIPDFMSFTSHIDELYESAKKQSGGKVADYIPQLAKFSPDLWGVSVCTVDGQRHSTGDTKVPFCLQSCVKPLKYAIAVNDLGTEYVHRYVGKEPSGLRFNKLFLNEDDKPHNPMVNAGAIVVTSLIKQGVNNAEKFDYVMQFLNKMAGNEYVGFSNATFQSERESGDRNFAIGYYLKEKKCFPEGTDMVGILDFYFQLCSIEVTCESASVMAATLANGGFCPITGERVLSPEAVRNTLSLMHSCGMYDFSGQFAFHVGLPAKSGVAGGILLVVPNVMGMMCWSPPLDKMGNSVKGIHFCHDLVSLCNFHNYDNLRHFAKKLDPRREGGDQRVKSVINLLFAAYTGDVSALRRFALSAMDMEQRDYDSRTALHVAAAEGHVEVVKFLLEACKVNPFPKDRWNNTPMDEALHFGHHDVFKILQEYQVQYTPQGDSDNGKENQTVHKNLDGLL
#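 hKGA; 45 mM KH2PO4 pH 8.2 + 0.02% Tween-20; cpd via pin tool; 1 mM Gln soln; GluOx/HRP/Amplex Red; RT 30 min; fluor. t0 & final.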
# CtBP-E1A blk: inhibitors of CtBP/E1A interaction. AlphaScreen GST-E1A/His-CtBP binding, 1536-well; stronger effect = lower value. activity change, % (no concentration beside the values). 0.49% of 340,000 active; in the data active = activity change below about -65%; inconclusive = mostly about -30% to -63%; also: % is scaled to controls: 0 for no effect and ±100 for the full control effect
#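 Homogeneous bead-based format: GST-tagged E1A captured on glutathione donor beads, His-tagged CtBP on nickel acceptor beads; compounds precede bead addition by 2 h at 37 °C.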
# Menin-MLL TR inh: menin-MLL binding inhibition, Texas Red mutant peptide | Potency, µM (titrated, usually from 61.6 µM), for the others: at the top dose FP activity change, negative = inhibition, usual class: inhibitors | O00255 | AID 1768 | 0.23% of 270,000 active | Menin + Texas Red MLL mutant peptide, fluorescence polarization; active = well fitted inhibition curve with a large enough effect in the polarisation, with a control signal flat, not every such curve was filed as active; inconclusive = small, poorly fitted or top-dose-only effect, or effect the other way, or a change in a side signal; inactive = no such curve, though single readings can be large or run the other way; the % refers to the polarisation; also: potency is read from the fitted curve at half-maximal effect; % of control where 0% means no effect
# MLL CXXC Fl: MLL CXXC-DNA interaction inhibition, fluorescein FP; Potency, µM (series often up to 345 µM), for the others: at the highest dose activity change, negative = inhibition, most hits filed as inhibitors; 70% of 200 active; shares compounds with CXXC DNA block; MLL CXXC-DNA binding, fluorescein FP; AID 624160; also: potency is read from the fitted curve at half-maximal effect; nearly all actives have a fitted effect of over 80% in size
# MLL CXXC TxRed: disrupts human MLL CXXC domain binding to DNA, Texas Red. shares compounds with CXXC DNA block. 40% of 200 active. AID 624161. Potency, µM (doses to about 345 µM), inactives show at the top dose activity change, negative = inhibition, actives largely listed as inhibitors. MLL CXXC-DNA binding, Texas Red fluorescence polarization; also: potency is read from the fitted curve at half-maximal effect; % is scaled to controls: 0 for no effect and ±100 for the full control effect; nearly all actives have a fitted effect of over 75% in size
# MLL CXXC HTRF: inhibitors of human MLL CXXC domain-DNA interaction, HTRF format. shares compounds with CXXC DNA block. MLL CXXC-DNA binding, HTRF, biochemical. Potency, µM (top dose mostly 172 µM), for the others: at the highest dose activity change, negative = inhibition, hits mostly inhibitors. 30% of 210 active. AID 624162; also: % is scaled to controls: 0 for no effect and ±100 for the full control effect; nearly all actives have a fitted effect of over 80% in size
# The depositor's hits bear a star; ? = inconclusive; nt = no result given; ! = a repeat was not active; [ ] = another dose, or the depositor's remark. Only some compounds are listed: those with a hit (about 0.83% of all), similar ones and a draw of the others. Unless noted, calls follow the shape of the dose curve; as a rule, active = well fitted curve in the direction sought with a large enough effect; inconclusive = small, poorly fitted or top-dose-only effect, or another doubt; inactive = no such curve, though single readings can be large; an effect the other way counts as inactive or inconclusive.
SMILES,CXXC DNA block,Six1-Eya2 blk,Menin-MLL FL inh,GLS inhibitor,CtBP-E1A blk,Menin-MLL TR inh,others
O=C(N/N=C/c1c(O)n(Cc2ccco2)c(=O)[nH]c1=O)c1ccccc1O,7%,-87*,?,0%,-89*,nt,
COC(=O)[C@@H]1C[C@H]1[C@@H](NP(=O)(c1ccccc1)c1ccccc1)c1ccccc1,5%,6,1,8%,0,0.14µM*!,
CCn1c(O)c(/C=N/NC(=O)c2ccncc2)c(=O)[nH]c1=S,3%,-17,1,-1%,nt,5%,
CCCCC(=O)N/N=C/c1c(O)n(C2CC2)c(=S)[nH]c1=O,-15%,0,nt,1%,4,12%,
O=c1c2ccccc2nc(CN2CCCCCC2)n1-c1ccc(F)cc1,10%,2,-27,17%,4,18µM*,
CC(=O)[C@@]1(O)CC[C@@H]2[C@@H]3CCC4=CC(=O)CC[C@]4(C)[C@]3(F)[C@@H](O)C[C@@]21C,nt,nt,nt,1%,nt,nt,
CCCCC(=O)N/N=C/c1c(O)n(-c2cccc3ccccc23)c(=O)[nH]c1=O,-10%,-71*,1,2%,nt,nt,
CN1C(=O)C(=Cc2ccc(N3CCCCCC3)o2)C(=O)N(C)C1=S,?,8,?,2%,3,?,
C[C@]12CC[C@@H]3c4ccc(OC(=O)N(CCCl)CCCl)cc4CC[C@H]3[C@@H]1CC[C@@H]2OP(=O)(O)O,nt,nt,nt,3%,nt,nt,
CC[C@@H](O)C(C[C@@H](C)N(C)C)(c1ccccc1)c1ccccc1,nt,nt,nt,13%[99.4 µM],nt,nt,
O=C(O)c1ccccc1-c1ccc(C=C2C(=O)N(c3ccccc3)C(=S)N(c3ccccc3)C2=O)o1,?,-3,?,8.9µM*,nt,58%,
Cc1cc(/C=C2\C(=O)NC(=O)N(c3ccccc3F)C2=O)c(C)n1-c1cc(C(=O)O)cc(C(=O)O)c1,13µM*,?,8,5µM*,nt,26%,MLL CXXC Fl=8µM*;MLL CXXC TxRed=22µM*;MLL CXXC HTRF=24µM*
CCC(CC)N1CCN(Cc2nc3ccccc3c(=O)n2-c2ccc(F)cc2)CC1,3%,1,-10,14%,3,-10%,
O=C1NC(=S)NC(=O)C12C(c1ccc(F)cc1)NC(=S)NC2c1ccc(F)cc1 (centres undefined),?,-2,1,16%,-9,nt,MLL CXXC Fl=?;MLL CXXC TxRed=31%;MLL CXXC HTRF=-10%
C=C/C=C/CC1=C(C)[C@@H](OC(=O)[C@@H]2[C@@H](/C=C(\C)C(=O)OC)C2(C)C)CC1=O (tested in a mixture with another compound),nt,nt,nt,-3%,nt,nt,
CCCCC(=O)N/N=C/c1c(O)n(CCCC)c(=S)[nH]c1=O,1%,-74*,7,3%,-66*,nt,
O=c1[nH]c(=O)n(-c2cccc(Cl)c2)c(O)c1/C=N/c1ccccn1,14%,-5,3,5%,2,4%,
CC(=O)[C@H]1CC[C@H]2C3CC[C@H]4C[C@](C)(O)CC[C@]4(C)C3CC[C@]12C (some centres undefined),nt,nt,-3,nt,nt,-1%,
NC1CCCC[C@H]1N (some centres undefined),nt,nt,-1,nt,nt,1%,
Oc1cc[c]([Hg][Cl])cc1,-8%,nt,-6,?,nt,4%,
COC[C@H]1OC(=O)c2coc3c2[C@@]1(C)C1=C(C3=O)[C@H]2CCC(=O)[C@@]2(C)C[C@H]1OC(C)=O,nt,nt,?,nt,nt,10µM*,
O=C(N/N=C/c1c(O)n(Cc2ccc(F)cc2)c(=S)[nH]c1=O)c1ccncc1,42%,?,17,0%,-67*,nt,
C[C@]12CCC(=O)C=C1CC[C@H]1C2CC[C@@]2(C)[C@@H]1CC[C@]2(C)O (some centres undefined),nt,nt,nt,4%,nt,nt,
CCCCC(=O)N/N=C/c1c(O)n(Cc2ccco2)c(=O)[nH]c1=O,38%,-75*,33,0%,?,8%,
Cc1cc(/C=C2\C(=O)NC(=O)N(c3ccc(F)cc3)C2=O)c(C)n1-c1cccc(C(=O)O)c1,-19%,-9,8,?,4,10%,
SMILES,CXXC DNA block,Six1-Eya2 blk,Menin-MLL FL inh,GLS inhibitor,CtBP-E1A blk,Menin-MLL TR inh,others
C#C[C@]1(O)CC[C@H]2[C@@H]3CCC4=CC(=O)CC[C@]4(C)[C@H]3CC[C@@]21C,1%,1,0,-1%,0,6%,
COc1ccc(OC)c(N2C(=O)NC(=O)/C(=C\c3ccc([N+](=O)[O-])s3)C2=O)c1,-30%,-67*,25,10µM*,?,?,
Cc1cc(/C=C2\C(=O)NC(=O)N(c3ccccc3)C2=O)c(C)n1-c1ccc(C(=O)O)c(Cl)c1,?,-4,15,-15%,nt,23%,MLL CXXC Fl=7%;MLL CXXC TxRed=113µM*;MLL CXXC HTRF=-2%
N#CC(=Cc1ccc(O)c(O)c1)C(N)=S,42%,nt,?,nt,nt,11%,
CC(=O)Nc1ccc(N=Cc2c(O)n(Cc3ccco3)c(=O)[nH]c2=O)cc1,6%,-18,6,1%,-2,nt,
CC/C(=N\Nc1ccccc1)c1c(O)n(-c2ccc(OC)cc2)c(=O)[nH]c1=O,-6%,4,1,10µM*,3,nt,
COc1ccc2nc(/N=C/c3c(O)n(-c4cccc(Cl)c4)c(=O)[nH]c3=O)sc2c1,-4%,-71*,?,41%,?,6%,
O=C1NC(=O)N(c2ccccc2)C(=O)/C1=C\c1ccc([N+](=O)[O-])s1,26%,?,?,?,-28,nt,
C#C[C@]1(O)CCC2C3CCC4=C/C(=N/OCC(=O)NC(C)C(=O)NC(CCSC)C(=O)O)CC[C@]4(C)C3CC[C@@]21C (some centres undefined),4%,-18,-16,-9%,nt,25µM*,
O=c1[nH]c(=O)n(Cc2ccco2)c(O)c1C=NCc1ccco1,7%,-1,?,-25%,-1,5%,

# Screens (PubChem)
